Test results as given in the supplement of paper PMC9262897, “Low-cost anti-mycobacterial drug discovery using engineered E. coli” (Nature Communications, 2022).
Counter-ions that a name gives are not always drawn. ± gives the standard deviation of the averaged measurements.

Tests used:
Test in all cases: growth (OD600 after 10 h); higher = more growth (less inhibition)
[1] = tested on: E. coli TESEC Alr+ wild-type control; settings: compound 0.1 mM; raw OD600 reference: median of DMSO wells 0.241, cell-free background 0.041
Method: (§1)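 TESEC Mtb Alr E. coli, or the Alr+ wild-type control, in 384-well plates with Prestwick library compounds at 0.1 mM and 1% DMSO, across arabinose induction levels of 1E3 to 1E7 nM. Growth is read as OD600 after 10 h at 37 °C in triplicate biological replicates.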

E. coli TESEC Mtb Alr [2] = settings: compound 0.1 mM
Method: as §1

E. coli TESEC Mtb Asd = settings: compound 0.1 mM
Method: (§2)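 TESEC E. coli strains in which the native enzyme is deleted and replaced by arabinose-inducible Mtb Asd, DapB, CysH or TrpD, each grown in its selective medium. Strains were screened against the Prestwick library at 0.1 mM and 1% DMSO in 384-well format at low and high arabinose induction. Growth is read as OD600 after 10 h in triplicate.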

E. coli TESEC Mtb DapB = settings: compound 0.1 mM
Method: as §2

E. coli TESEC Mtb Alr [3] = settings: compound 0.1 mM; remark: listed apart in the source
Method: (§3)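 TESEC Mtb Alr E. coli (ΔaraC ΔtolC ΔentC Δalr ΔdadX, arabinose-inducible Mtb Alr) or the Alr+ wild-type control strain, grown in defined M9-fructose medium without D-alanine in 96-well plates with Prestwick library compounds at 0.1 mM and 1% DMSO. Low Alr induction is 0.1 µM arabinose and high induction is 10 mM arabinose.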

[4] = tested on: E. coli TESEC Alr+ wild-type control; settings: compound 0.1 mM; raw OD600 reference: median of DMSO wells 0.49, cell-free background 0.052
Method: as §3

[5] = arabinose 1000 nM, raw OD600 reference: median of DMSO wells 0.294, cell-free background 0.041
[6] = arabinose 10000 nM, raw OD600 reference: median of DMSO wells 0.264, cell-free background 0.041
[7] = arabinose 100000 nM, raw OD600 reference: median of DMSO wells 0.201, cell-free background 0.041
[8] = arabinose 1000000 nM, raw OD600 reference: median of DMSO wells 0.193, cell-free background 0.041
[9] = arabinose 10000000 nM, raw OD600 reference: median of DMSO wells 0.146, cell-free background 0.041
[10] = arabinose induction (level): High, raw OD600 reference: median of DMSO wells 0.331, cell-free background 0.041
[11] = arabinose induction (level): Low, raw OD600 reference: median of DMSO wells 0.417, cell-free background 0.041
[12] = arabinose induction (level): High, raw OD600 reference: median of DMSO wells […], cell-free background 0.041
[13] = arabinose induction (level): Low, raw OD600 reference: median of DMSO wells 0.227, cell-free background 0.041
[14] = arabinose 100 nM, raw OD600 reference: median of DMSO wells 0.413, cell-free background 0.052
[15] = arabinose 10000000 nM, raw OD600 reference: median of DMSO wells […], cell-free background 0.052

SMILES | growth [1] | growth (E. coli TESEC Mtb Alr [2]; [5]) | growth (E. coli TESEC Mtb Alr [2]; [6]) | growth (E. coli TESEC Mtb Alr [2]; [7]) | growth (E. coli TESEC Mtb Alr [2]; [8]) | growth (E. coli TESEC Mtb Alr [2]; [9]) | growth (E. coli TESEC Mtb Asd; [10]) | growth (E. coli TESEC Mtb Asd; [11]) | growth (E. coli TESEC Mtb DapB; [12]) | growth (E. coli TESEC Mtb DapB; [13]) | growth (E. coli TESEC Mtb Alr [3]; [14]) | growth (E. coli TESEC Mtb Alr [3]; [15]) | growth [4]
CN(C)CCC(c1ccc(Br)cc1)c1ccccn1 (configuration not stated) [Brompheniramine maleate] | 0.218 ± 0.0069 | 0.293 ± 0.0063 | 0.264 ± 0.0057 | 0.209 ± 0.037 | 0.162 ± 0.0032 | 0.15 ± 0.008 | 0.179 ± 0.0086 | 0.302 ± 0.079 | 0.179 ± 0.01 | 0.253 ± 0.025 | 0.398 ± 0.011 | 0.339 ± 0.02 | 
N=C(N)c1ccc(OCCCCCOc2ccc(C(=N)N)cc2)cc1 [Pentamidine isethionate] | 0.0725 ± 0.0026 | 0.0837 ± 0.0024 | 0.0536 ± 0.0012 | 0.0903 ± 0.001 | 0.0538 ± 0.0022 | 0.095 ± 0.001 | 0.0804 ± 0.013 | 0.0745 ± 0.01 | 0.224 ± 0.008 | 0.0531 ± 0.0065 | 0.28 ± 0.16 | 0.0605 ± 0.0026 | 
CC(c1cc2ccccc2s1)N(O)C(N)=O (configuration not stated) [Zileuton] | 0.229 ± 0.004 | 0.295 ± 0.021 | 0.254 ± 0.011 | 0.223 ± 0.018 | 0.183 ± 0.0054 | 0.151 ± 0.0028 | 0.338 ± 0.022 | 0.352 ± 0.012 |  |  | 0.403 ± 0.0065 | 0.3407 ± 0.00091 | 0.457 ± 0.011
NS(=O)(=O)c1cc(C(=O)O)cc(N2CCCC2)c1Oc1ccccc1 [Piretanide] | 0.243 ± 0.0085 | 0.28 ± 0.0043 | 0.278 ± 0.0094 | 0.22 ± 0.025 | 0.202 ± 0.0072 | 0.134 ± 0.0051 | 0.405 ± 0.0083 | 0.4 ± 0.034 |  |  | 0.4122 ± 0.0034 | 0.341 ± 0.0064 | 0.444 ± 0.0057
O=C1c2cccc(O)c2C(=O)c2c(O)cccc21 [1,8-Dihydroxyanthraquinone] | 0.132 ± 0.0039 | 0.15 ± 0.013 | 0.0699 ± 0.015 | 0.138 ± 0.0019 | 0.0486 ± 0.0032 | 0.153 ± 0.0021 | 0.187 ± 0.013 | 0.147 ± 0.0069 |  |  | 0.361 ± 0.0048 | 0.218 ± 0.013 | 0.383 ± 0.011
CCCC1C(=O)N2C(N(C)C)=Nc3ccc(C)cc3N2C1=O (configuration not stated) [Azapropazone] | 0.226 ± 0.0057 | 0.287 ± 0.0066 | 0.2549 ± 0.002 | 0.178 ± 0.011 | 0.158 ± 0.0037 | 0.134 ± 0.0021 | 0.195 ± 0.031 | 0.323 ± 0.064 |  |  | 0.399 ± 0.013 | 0.301 ± 0.0094 | 0.483 ± 0.02
NC[C@@H]1O[C@H](O[C@H]2[C@@H](O)[C@H](O[C@@H]3[C@@H](O)[C@H](N)C[C@H](N)[C@H]3O[C@H]3O[C@H](CO)[C@@H](O)[C@H](O)[C@H]3N)O[C@@H]2CO)[C@H](N)[C@@H](O)[C@@H]1O [Paromomycin sulfate] | 0.251 ± 0.0064 | 0.327 ± 0.0078 | 0.275 ± 0.0073 | 0.19 ± 0.0041 | 0.19 ± 0.013 | 0.163 ± 0.0039 | 0.496 ± 0.0058 | 0.447 ± 0.027 |  |  | 0.405 ± 0.014 | 0.333 ± 0.0043 | 0.535 ± 0.089
Cc1cc(-n2c(=O)[nH]c(=O)n(C)c2=O)ccc1Oc1ccc(SC(F)(F)F)cc1 [Toltrazuril] | 0.0494 ± 0.013 | 0.0602 ± 0.032 | 0.0431 ± 0.006 | 0.0449 ± 0.0059 | 0.0576 ± 0.031 | 0.0455 ± 0.0035 | 0.0752 ± 0.012 | 0.203 ± 0.057 | 0.227 ± 0.017 | 0.254 ± 0.016 | 0.0828 ± 0.028 | 0.0543 ± 0.0016 | 
CNCCC(Oc1ccc(C(F)(F)F)cc1)c1ccccc1 (configuration not stated) [Fluoxetine hydrochloride] | 0.129 ± 0.0027 | 0.0669 ± 0.0012 | 0.133 ± 0.0068 | 0.0693 ± 0.0015 | 0.0486 ± 0.00026 | 0.05543 ± 0.00047 | 0.0984 ± 0.0045 | 0.086 ± 0.016 |  |  | 0.411 ± 0.011 | 0.0614 ± 0.0047 | 0.118 ± 0.11
COc1ccc(-c2cc(=S)ss2)cc1 [Anethole-trithione] | 0.182 ± 0.013 | 0.232 ± 0.008 | 0.218 ± 0.019 | 0.18 ± 0.0053 | 0.12 ± 0.026 | 0.168 ± 0.0049 | 0.211 ± 0.018 | 0.263 ± 0.022 |  |  | 0.4304 ± 0.0029 | 0.369 ± 0.019 | 0.616 ± 0.027
C[N+]1(C)CCC(=C(c2ccccc2)c2ccccc2)CC1 [Diphemanil methylsulfate] | 0.206 ± 0.0076 | 0.289 ± 0.01 | 0.255 ± 0.01 | 0.197 ± 0.013 | 0.16 ± 0.014 | 0.153 ± 0.0035 | 0.203 ± 0.027 | 0.352 ± 0.065 |  |  | 0.4115 ± 0.0028 | 0.36 ± 0.015 | 0.4312 ± 0.0036
CSc1ccc2c(c1)N(CCC1CCCCN1C)c1ccccc1S2 (configuration not stated) [Thioridazine hydrochloride] | 0.04013 ± 0.00015 | 0.0427 ± 0.0046 | 0.0393 ± 0.00064 | 0.04037 ± 0.00031 | 0.03907 ± 0.00012 | 0.04007 ± 5.8e-05 | 0.0505 ± 0.0013 | 0.0523 ± 0.0022 |  |  | 0.178 ± 0.21 | 0.05103 ± 0.00015 | 0.0484 ± 0.00036
Cc1cccc(Nc2ccncc2S(=O)(=O)NC(=O)NC(C)C)c1 [Torsemide] | 0.222 ± 0.005 | 0.29 ± 0.012 | 0.257 ± 0.019 | 0.168 ± 0.012 | 0.17 ± 0.0046 | 0.16 ± 0.0021 | 0.228 ± 0.029 | 0.353 ± 0.095 | 0.197 ± 0.021 | 0.26 ± 0.019 | 0.403 ± 0.016 | 0.326 ± 0.025 | 
CN1CCC(=C2c3ccccc3Sc3ccccc32)CC1 [Pimethixene maleate] | 0.0726 ± 0.0016 | 0.0585 ± 0.013 | 0.0419 ± 0.00051 | 0.0556 ± 0.0055 | 0.0414 ± 0.00026 | 0.05003 ± 0.00025 | 0.118 ± 0.028 | 0.161 ± 0.0073 |  |  | 0.362 ± 0.078 | 0.0659 ± 0.0097 | 0.0544 ± 0.0021
OC(CCN1CCCCC1)(c1ccccc1)c1ccccc1 [Pridinol methanesulfonate salt] | 0.226 ± 0.0064 | 0.299 ± 0.011 | 0.28 ± 0.012 | 0.193 ± 0.0055 | 0.177 ± 0.0082 | 0.151 ± 0.0016 | 0.468 ± 0.015 | 0.466 ± 0.027 |  |  | 0.397 ± 0.032 | 0.352 ± 0.011 | 0.469 ± 0.027
Cc1noc(NS(=O)(=O)c2ccc(N)cc2)c1C [Sulfisoxazole] | 0.248 ± 0.0068 | 0.274 ± 0.021 | 0.203 ± 0.0055 | 0.213 ± 0.042 | 0.12 ± 0.0019 | 0.149 ± 0.0027 | 0.308 ± 0.035 | 0.386 ± 0.073 |  |  | 0.424 ± 0.012 | 0.313 ± 0.019 | 0.588 ± 0.015
COc1cc(C(=O)NC2CCCNC2)cc(OC)c1OC (configuration not stated) [Troxipide] | 0.225 ± 0.0045 | 0.286 ± 0.012 | 0.255 ± 0.0049 | 0.205 ± 0.016 | 0.191 ± 0.02 | 0.134 ± 0.0027 | 0.353 ± 0.075 | 0.427 ± 0.057 |  |  | 0.402 ± 0.014 | 0.359 ± 0.038 | 0.504 ± 0.1
O=C1CC[C@@H](C(=O)N2CSC[C@H]2C(=O)O)N1 [Pidotimod] | 0.231 ± 0.0032 | 0.29 ± 0.003 | 0.261 ± 0.005 | 0.184 ± 0.032 | 0.217 ± 0.033 | 0.135 ± 0.0014 | 0.271 ± 0.059 | 0.415 ± 0.024 |  |  | 0.42 ± 0.011 | 0.335 ± 0.0057 | 0.536 ± 0.1
